The target in assay [1] is human Tropomyosin Receptor Kinase A (TRKA), NTRK1 (gene 4914) (UniProt P04629). As to the kind of experiment: NVS_ENZ_hTrkA: NovaScreen (NVS) Enzymatic Assay for human Tropomyosin Receptor Kinase A (TRKA) (AID 2283224). Here is the method: NVS_ENZ_hTrkA is a biochemical, single-readout assay that uses extracted gene-proteins in a cell-free assay. Measurements were taken 1 hour after chemical dosing in a 384-well plate.NVS_ENZ_hTrkA is one of one assay component(s) measured or calculated from the NVS_ENZ_hTrkA assay. It is designed to make measurements of enzyme activity, a form of enzyme reporter, as detected with fluorescence intensity signals by Fluorescence and electrophoretic mobility shift technology.Data from the assay component NVS_ENZ_hTrkA was analyzed into 1 assay endpoint. This assay endpoint, NVS_ENZ_hTrkA, was analyzed in the positive analysis fitting direction relative to DMSO as the negative control and baseline of activity. Using a type of enzyme reporter, loss-of-signal activity can be used to understand changes in the enzymatic activity as they relate to the gene NTRK1. Furthermore, this assay endpoint can be referred to as a primary readout, because this assay has produced multiple assay endpoints where this one serves a enzymatic activity function. To generalize the intended target to other relatable targets, this assay endpoint is annotated to the kinase intended target family, where the subfamily is receptor tyrosine kinase. […]
human Tropomyosin Receptor Kinase A (TRKA), NTRK1 (gene 4914), sequence (P04629 whole entry, looked up): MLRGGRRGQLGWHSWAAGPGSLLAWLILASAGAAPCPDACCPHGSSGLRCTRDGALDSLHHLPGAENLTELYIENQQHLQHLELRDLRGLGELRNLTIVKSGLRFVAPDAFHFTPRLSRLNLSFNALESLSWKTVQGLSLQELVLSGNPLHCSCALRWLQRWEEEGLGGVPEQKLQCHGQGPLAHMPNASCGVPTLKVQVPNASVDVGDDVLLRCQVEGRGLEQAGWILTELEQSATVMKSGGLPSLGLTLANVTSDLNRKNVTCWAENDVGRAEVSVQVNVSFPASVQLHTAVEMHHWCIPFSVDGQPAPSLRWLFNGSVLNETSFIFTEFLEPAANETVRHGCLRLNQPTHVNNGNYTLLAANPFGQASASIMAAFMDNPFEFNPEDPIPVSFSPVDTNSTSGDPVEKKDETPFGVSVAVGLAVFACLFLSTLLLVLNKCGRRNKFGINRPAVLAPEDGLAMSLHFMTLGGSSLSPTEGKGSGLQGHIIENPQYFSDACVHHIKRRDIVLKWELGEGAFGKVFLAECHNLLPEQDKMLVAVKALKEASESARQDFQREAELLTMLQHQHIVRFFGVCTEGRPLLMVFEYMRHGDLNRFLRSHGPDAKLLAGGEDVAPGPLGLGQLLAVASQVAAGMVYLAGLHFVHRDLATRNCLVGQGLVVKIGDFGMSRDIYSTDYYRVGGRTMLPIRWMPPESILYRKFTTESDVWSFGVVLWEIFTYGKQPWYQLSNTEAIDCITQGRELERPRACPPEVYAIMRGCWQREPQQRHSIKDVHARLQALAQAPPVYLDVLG

Assay [2] deals with human Vascular Endothelial Growth Factor Receptor 1 (VEGFR1), FLT1 (gene 2321) (UniProt P17948). As to the kind of experiment: NVS_ENZ_hVEGFR1: NovaScreen (NVS) Enzymatic Assay for human Vascular Endothelial Growth Factor Receptor 1 (VEGFR1) (AID 2283226). Summed up:
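Cell-free assay of recombinant human VEGFR1 kinase with substrate, measured 1 h after dosing; fluorescence with electrophoretic mobility-shift separation of substrate and product, referenced to DMSO; primary screen at 25 uM in duplicate, actives then run in concentration series.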

In assay [3] the target is rat Acetylcholinesterase (AChE), Ache (gene 83817) (UniProt P37136). As to the kind of experiment: NVS_ENZ_rAChE: NovaScreen (NVS) Enzymatic Assay for rat Acetylcholinesterase (AChE) (AID 2283233). The method, boiled down: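 Rat brain membrane acetylcholinesterase activity measured colorimetrically 0.33 h after compound addition, loss of signal relative to DMSO. Primary screen in duplicate at 25 uM; actives re-run as concentration-response with 50 uM top concentration.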
rat Acetylcholinesterase (AChE), Ache (gene 83817), sequence (P37136 whole entry, looked up): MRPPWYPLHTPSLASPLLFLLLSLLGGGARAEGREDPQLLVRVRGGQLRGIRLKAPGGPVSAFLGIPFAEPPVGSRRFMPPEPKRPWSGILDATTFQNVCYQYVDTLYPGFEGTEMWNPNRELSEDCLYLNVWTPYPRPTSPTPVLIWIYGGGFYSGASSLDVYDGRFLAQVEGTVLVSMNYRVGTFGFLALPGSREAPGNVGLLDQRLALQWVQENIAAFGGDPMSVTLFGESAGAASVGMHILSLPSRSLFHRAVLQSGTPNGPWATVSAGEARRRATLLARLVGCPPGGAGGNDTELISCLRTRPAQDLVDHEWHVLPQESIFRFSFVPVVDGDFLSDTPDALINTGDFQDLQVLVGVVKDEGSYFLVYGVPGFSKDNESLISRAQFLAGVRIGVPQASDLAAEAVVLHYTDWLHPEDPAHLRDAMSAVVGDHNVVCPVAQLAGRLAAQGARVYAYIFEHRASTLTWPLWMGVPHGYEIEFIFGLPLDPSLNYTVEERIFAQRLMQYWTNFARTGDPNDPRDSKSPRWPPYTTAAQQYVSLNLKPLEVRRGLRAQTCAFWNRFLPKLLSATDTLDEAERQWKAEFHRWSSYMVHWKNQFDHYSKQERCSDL

Assay [4] has as its system rat Monoamine Oxidase, MAO-A, Peripheral (MAOAP), gene 29253. Description: NVS_ENZ_rMAOAP: NovaScreen (NVS) Enzymatic Assay for rat Monoamine Oxidase, MAO-A, Peripheral (MAOAP) (AID 2283237). The method, boiled down: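 Rat liver mitochondrial membranes served as the MAO-A source, with enzyme activity measured by radiometric scintillation counting 1.17 hours after dosing. Loss of signal was fitted against DMSO; primary screen used 25 uM in duplicate, follow-up used concentration series.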

Results filed as inconclusive are left out. The source made the active and inactive calls. Rule for the calls: active = hit-call score of the fitted dose curve at least 0.9, where 1 is the maximum; inconclusive = response in the unintended direction; inactive = score below 0.9.

human Vascular Endothelial Growth Factor Receptor 1 (VEGFR1), FLT1 (gene 2321), sequence (P17948 whole entry, looked up): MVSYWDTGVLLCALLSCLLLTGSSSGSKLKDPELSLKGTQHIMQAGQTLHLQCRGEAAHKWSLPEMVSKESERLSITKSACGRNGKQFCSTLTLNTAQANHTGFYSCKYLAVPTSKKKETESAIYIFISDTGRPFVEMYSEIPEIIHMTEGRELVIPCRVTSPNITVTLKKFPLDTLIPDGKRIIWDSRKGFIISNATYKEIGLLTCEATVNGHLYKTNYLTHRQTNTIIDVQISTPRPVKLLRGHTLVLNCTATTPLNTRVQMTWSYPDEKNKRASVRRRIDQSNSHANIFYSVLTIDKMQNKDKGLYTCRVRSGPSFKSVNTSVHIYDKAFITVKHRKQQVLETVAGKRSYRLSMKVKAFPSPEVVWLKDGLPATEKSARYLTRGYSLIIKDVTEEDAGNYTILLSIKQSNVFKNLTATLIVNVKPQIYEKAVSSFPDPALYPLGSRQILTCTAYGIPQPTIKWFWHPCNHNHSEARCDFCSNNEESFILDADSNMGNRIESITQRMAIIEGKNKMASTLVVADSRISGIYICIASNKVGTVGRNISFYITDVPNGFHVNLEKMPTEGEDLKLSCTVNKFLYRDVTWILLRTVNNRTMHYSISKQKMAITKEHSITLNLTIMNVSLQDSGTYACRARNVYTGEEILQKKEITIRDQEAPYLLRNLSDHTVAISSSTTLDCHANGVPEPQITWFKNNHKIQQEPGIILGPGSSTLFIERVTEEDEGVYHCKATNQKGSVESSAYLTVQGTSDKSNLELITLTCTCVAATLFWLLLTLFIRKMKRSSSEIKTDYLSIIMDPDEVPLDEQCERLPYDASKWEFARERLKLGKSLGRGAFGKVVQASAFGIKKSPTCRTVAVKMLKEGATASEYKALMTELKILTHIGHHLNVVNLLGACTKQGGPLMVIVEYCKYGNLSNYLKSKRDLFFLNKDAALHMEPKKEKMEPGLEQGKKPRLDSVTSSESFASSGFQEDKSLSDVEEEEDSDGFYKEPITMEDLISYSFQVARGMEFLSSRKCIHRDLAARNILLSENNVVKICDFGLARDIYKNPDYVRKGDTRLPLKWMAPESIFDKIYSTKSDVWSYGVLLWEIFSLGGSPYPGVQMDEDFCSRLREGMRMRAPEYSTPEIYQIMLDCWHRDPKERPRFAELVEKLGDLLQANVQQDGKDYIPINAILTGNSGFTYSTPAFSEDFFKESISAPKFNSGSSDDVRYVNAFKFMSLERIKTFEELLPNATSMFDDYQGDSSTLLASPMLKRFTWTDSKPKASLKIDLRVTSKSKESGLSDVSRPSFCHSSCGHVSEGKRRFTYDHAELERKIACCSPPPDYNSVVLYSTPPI

Consider `O=[N+]([O-])c1ccccc1`, for which the outcome in assay [1] was inactive.
On the same count and under the same terms, to `ClC1=C(Cl)C2(Cl)C3C(Cl)C(Cl)CC3C1(Cl)C2(Cl)Cl` (stereo not drawn) belongs “inactive”.
For orientation: AC50 means the concentration giving half of the maximal activity seen. For the compound `Cc1ccc2c(c1N)C(=O)c1ccccc1C2=O`, the AC50 in assay [2] is 25 µM (active).
For the compound `CC(C)(C)c1ccc(O)cc1`, the result in assay [2] was inactive.
Take `CCCCN(CCCC)SN(C)C(=O)Oc1cccc2c1OC(C)(C)C2`: the AC50 in assay [3] was 1.13 µM (active).
Consider `Nc1cc2c3c(c1)C(c1ccccc1)=N[C@@H](NC(=O)c1cccnc1)C(=O)N3CC2`, for which, in assay [3], the result was inactive.
Take `ClC(Cl)c1ccccc1`: the compound was called inactive in assay [4].
On the same count and under the same terms, to `Cc1ccc(O)cc1C` belongs “inactive”.

The values above are taken from PubChem BioAssay (EPA / NIEHS).
